Source: PubChem BioAssay
A selection: hits, their analogues and other compounds. The true share with any hit is near 12%.
PLK1 PBD inh: blocks phosphopeptide binding to human PLK1 polo-box domain | P53350 | Plk1 PBD binding of FITC phosphopeptide, fluorescence polarization | Potency, µM, for inactives: max response, negative = inhibition, hits mostly inhibitors | 2.8% of 360,000 active | AID 720504; also: potency is read from the fitted curve at half-maximal effect; series mostly up to about 57 µM; % is scaled to controls: 0 for no effect and ±100 for the full control effect; nearly all actives have a fitted effect of over 65% in size
G9a block: inhibitors of human histone lysine methyltransferase G9a. Q96KQ7. AID 504332. G9a H3K9 monomethylation, AlphaScreen, 2 h. Potency, µM (titrated, usually from 102 µM), for the others: at the top dose activity, negative = inhibition, hits mostly inhibitors. 8.8% of 350,000 active; also: potency is read from the fitted curve at half-maximal effect; % is scaled to controls: 0 for no effect and ±100 for the full control effect; nearly all actives have a fitted effect of over 75% in size
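Step 1: enzyme (final 20 nM) with compound, 15 min RT. Step 2: substrate peptide 500 nM and SAM 20 uM, 2 h RT. Step 3: anti-H3K9me1 antibody and AlphaScreen beads, 10 min, then plate read.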
PI5P4Ka inh: blocks human PI5P4K alpha kinase activity. 1.2% of 330,000 active. P48426. max response, %. PI5P4Kalpha enzyme, ADP-Glo luminescence, 60 min; stronger effect = lower value. AID 652105; active = max response of -50% or lower; inconclusive = between -30% and -50%; inactive = -30% or higher; also: value at the top dose of about 77 µM; % is scaled to controls: 0 for no effect and ±100 for the full control effect
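Reactions run in 0.038 M HEPES pH 7.4, 0.28 mM EGTA, 0.1% CHAPS and 5% DMSO, with PI5P4Kalpha, substrate, compound and 5 microM ATP final, one hour at room temperature. Readout is ADP-Glo luminescence.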
JMJD2A Tudor: inhibitors of human JMJD2A Tudor domain | 4.4% of 390,000 active | AlphaScreen JMJD2A-Tudor / H3K4me3 peptide binding | O75164 | Potency, µM (series often up to 114 µM), for the others: top-dose activity change, negative = inhibition, usual class: inhibitors; also: potency is read from the fitted curve at half-maximal effect; % is scaled to controls: 0 for no effect and ±100 for the full control effect; nearly all actives have a fitted effect of over 50% in size
Target sequence (O75164 whole entry, looked up, the tested form may be a part): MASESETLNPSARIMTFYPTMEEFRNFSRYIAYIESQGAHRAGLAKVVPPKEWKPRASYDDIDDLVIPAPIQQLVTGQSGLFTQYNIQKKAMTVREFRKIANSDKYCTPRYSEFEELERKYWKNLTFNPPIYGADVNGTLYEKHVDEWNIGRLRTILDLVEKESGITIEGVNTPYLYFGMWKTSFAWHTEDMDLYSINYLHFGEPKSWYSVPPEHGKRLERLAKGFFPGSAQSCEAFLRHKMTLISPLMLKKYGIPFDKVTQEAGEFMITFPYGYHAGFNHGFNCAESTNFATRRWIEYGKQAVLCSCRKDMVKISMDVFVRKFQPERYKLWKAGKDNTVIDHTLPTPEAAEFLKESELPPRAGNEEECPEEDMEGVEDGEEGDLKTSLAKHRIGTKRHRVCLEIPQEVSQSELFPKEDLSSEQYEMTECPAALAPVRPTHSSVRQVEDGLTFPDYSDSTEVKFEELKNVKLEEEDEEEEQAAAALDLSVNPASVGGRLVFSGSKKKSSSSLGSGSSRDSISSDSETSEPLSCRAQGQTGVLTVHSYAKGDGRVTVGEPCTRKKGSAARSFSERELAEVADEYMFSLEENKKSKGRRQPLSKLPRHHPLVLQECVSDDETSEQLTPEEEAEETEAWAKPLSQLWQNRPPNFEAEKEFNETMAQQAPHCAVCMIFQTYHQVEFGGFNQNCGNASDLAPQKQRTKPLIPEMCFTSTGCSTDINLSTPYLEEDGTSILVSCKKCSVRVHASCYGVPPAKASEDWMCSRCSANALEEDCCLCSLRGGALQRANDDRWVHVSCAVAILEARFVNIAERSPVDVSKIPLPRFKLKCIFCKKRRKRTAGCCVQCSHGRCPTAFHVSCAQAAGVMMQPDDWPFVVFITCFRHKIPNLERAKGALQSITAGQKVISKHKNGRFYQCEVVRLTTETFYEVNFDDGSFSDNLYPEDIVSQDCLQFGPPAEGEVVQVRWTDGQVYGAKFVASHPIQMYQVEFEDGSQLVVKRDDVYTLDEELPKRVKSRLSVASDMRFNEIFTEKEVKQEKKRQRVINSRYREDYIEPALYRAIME
HP1b chromo inh: inhibitors of HP1-beta chromodomain binding to methylated histone tails; P83916; 0.56% of 390,000 active; AlphaScreen HP1-beta / biotin-H3K9me3 peptide binding; Potency, µM (doses to about 114 µM), inactives show at the highest dose activity change, negative = inhibition, hits mostly inhibitors; also: potency is read from the fitted curve at half-maximal effect; nearly all actives have a fitted effect of over 70% in size
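HP1-beta protein (50 nM final) preincubated 30 min at room temperature with biotinylated H3(1-18)K9me3 peptide (50 nM) in PBS pH 7.4, 0.01% Tween-20, then compound added for 30 min. AlphaScreen streptavidin donor/nickel chelate acceptor beads (10 ug/mL final), 30 min dark, luminescence read.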
BAZ2B inh: BAZ2B (human) inhibition. AlphaScreen BAZ2B-H3K14Ac peptide displacement. Potency, µM (highest dose often 114 µM), without a hit: at the top dose activity change, negative = inhibition, hits mostly inhibitors. 4.4% of 360,000 active. AID 504333; also: potency is read from the fitted curve at half-maximal effect; % is scaled to controls: 0 for no effect and ±100 for the full control effect; nearly all actives have a fitted effect of over 60% in size
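Complex of BAZ2B and biotin-H3K14Ac (50 nM apiece) forms over 30 min at RT, then faces library compounds up to 110 uM for another 30 min; AlphaScreen beads added, 20 min dark incubation, luminescence read.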
* marks the source's active call; other numbers are inactive results; ? = inconclusive; · = not tested or not shown; ! = a repeat was not active; [ ] = dose if it differs, or a comment. Unless noted, calls follow the shape of the dose curve; as a rule, active = well fitted curve in the direction sought with a large enough effect; inconclusive = small, poorly fitted or top-dose-only effect, or another doubt; inactive = no such curve, though single readings can be large; an effect the other way counts as inactive or inconclusive.

SMILES	PLK1 PBD inh	G9a block	PI5P4Ka inh	JMJD2A Tudor	HP1b chromo inh	BAZ2B inh
CO[C@H]1C=C2CCN(C)[C@@H]2[C@@H]2c3cc4c(cc3C(=O)O[C@H]21)OCO4	·	2%[21.5 µM]	·	·	·	·
CCN(CC)c1ccc(/C=C/[N+](=O)[O-])cc1	0%	45µM*	-4	?	-27%	·
CCCCC/C=C\C/C=C\C/C=C\C/C=C\CCCC(=O)O	·	16µM*!	·	·	·	-7%
Clc1ccc2c(c1)CCc1cccnc1C2=C1CCNCC1	·	-1%[59 µM]	·	·	·	?
Cc1ccc([N+](=O)[O-])cc1N	?	0%	-1	-19%	19%	-19%
Nc1ccc2cc(Br)ccc2c1	-21%	50µM*	34	?	?	·
Cc1cc(C(C#N)c2ccc(Cl)cc2)c(Cl)cc1NC(=O)c1cc(I)cc(I)c1O (centres undefined)	?	14µM*	-55*	50µM*	-13%	45µM*
c1cc(CN2CCC3(CCNCC3)CC2)ccn1	·	-15%[12.7 µM]	·	·	·	·
CCN1CCN(c2ccc(N)c(C)c2)CC1	-14%	45µM*	8	-27%	3%	-28%
O=C(NC1CCCCC1)Oc1cc2oc(=O)sc2cc1Cl	2.7µM*	40µM*	-22	-27%	39%	-27%
COc1cc2c(cc1OC)[C@@H]1C(=O)c3ccc4c(c3O[C@@H]1CO2)C[C@H](C(C)C)O4	-7%	·	6	?	-6%	?
CC(C)c1ccc(C(O)P(=O)(OCc2ccccc2)c2ccc(N(C)C)cc2)cc1 (centres undefined)	4%	6%	-3	?	-3%	?
COc1ccc(C=C2C(=O)NC(=S)NC2=O)cc1OC	21µM*	·	-50*	22µM*	?	·
CCC(CO)NC(=O)[C@@H]1C=C2c3cccc4[nH]cc(c34)C[C@H]2N(C)C1 (some centres undefined)	·	33%[12.7 µM]	·	·	·	·
CC(C)C[C@H](NC(=O)[C@H](Cc1ccccc1)NC(=O)CNC(=O)[C@H](CO)NC(=O)[C@@H](N)Cc1ccc(O)cc1)C(=O)N[C@H](C(=O)O)[C@H](C)O	·	23%[59 µM]	·	·	·	·
Cc1ccc(/C=C2/C(=O)NC(=O)N(CCc3ccc(F)cc3)C2=O)o1	0.84µM*	34%[0.501 µM]	-67*	-23%	23%	-30%
NC(CCP(=O)(O)O)C(=O)O (centres undefined)	·	-11%[59 µM]	·	·	·	·
COc1ccc2c(c1)CC1(CN2C)C(=O)NC(=O)N(CCc2ccccc2)C1=O (centres undefined)	-21%	11µM*	·	-32%	38%	?
CCn1c(O)c(C=Nc2ccc(N3CCOCC3)cc2)c(=O)n(CC)c1=S	21µM*	7%[59 µM]	-3	9%	36%	8%
COc1cccc(CN2CCN(C(=O)COc3ccc4ccccc4c3)CC2)c1	-12%	?	8	-28%	10%	-27%
O=C(O)C1C2CCC(O2)C1C(=O)Nc1cccc(Br)c1 (centres undefined)	-1%	23%	0	6%	31%	11%
NCC1O[C@@H](O[C@H]2C(O)C(O[C@@H]3C(O[C@H]4OC(CO)C(O)C(O)C4N)C(N)CC(N)[C@H]3O)O[C@@H]2CO)C(N)C(O)C1O (some centres undefined)	·	-8%[2.33 µM]	·	·	·	·
O=C(CN1CCOCC1)c1cccc2ccccc12	-23%	3.2µM*	-23	7.9µM*	-26%	50µM*
CC(C)c1ccc(N2C(=O)NC(=O)/C(=C\C=C\c3ccco3)C2=O)cc1	?	?	-69*	?	1%	-27%
NC(=S)c1cn(C2OC(CO)C(O)C2O)c2ncnc(N)c12 (centres undefined)	27µM*	10µM*	?	-12%	-9%	-19%
SMILES	PLK1 PBD inh	G9a block	PI5P4Ka inh	JMJD2A Tudor	HP1b chromo inh	BAZ2B inh
CCCCCSc1cc(OC)c(CCNC)cc1OC	-11%	?	17	?	-38%	?
COc1ccc(CN2CCNCC2)cc1	-12%	?	1	-7%	32%	-5%
c1cncc([C@@H]2CCCCN2)c1	·	-2%[21.5 µM]	·	·	·	·
COc1ccccc1-n1c(O)c(/C=N/NC(=S)Nc2ccccc2)c(=O)[nH]c1=S	-23%	·	-61*	?	40%	?
CCOC(=O)c1cc(C)n(CCc2cnc[nH]2)c1C	-11%	?	0	?	-15%	56µM*
Cc1ccc(Cn2cccc(C(=O)Nc3ccc(C)c(Cl)c3)c2=O)cc1	·	-17%[59 µM]	·	-3%	30%	-3%
C/C(=C/CCC(C)[C@H]1CC[C@@]2(C)C3=C(CC[C@]12C)[C@@]1(C)CCC(=O)C(C)(C)[C@@H]1CC3)C(=O)O (some centres undefined)	13µM*	?	0	63µM*	10%	?
COc1ccc(-n2c(O)c(/C(C)=N/Nc3ccccc3)c(=O)[nH]c2=O)cc1	-3%	40µM*	1	-15%	42%	-6%
C=C(C)Cn1c(-c2cccc([N+](=O)[O-])c2)n[nH]c1=S	-16%	13µM*	-16	8.9µM*	11%	-16%
Cc1cccc(Cn2c(SCc3ccc(C(=O)NC4CCCCC4)cc3)nc3cccnc32)c1	·	?	·	-21%	-3%	-9%
CN1CCC2(CC1)C(C#N)=C(N)NC(S)=C2C#N	?	6.3µM*	?	4µM*	-17%	?
O=C1NC(=O)N(c2ccc3c(c2)OCO3)C(=O)/C1=C\c1ccsc1	4.7µM*	·	-24	6%	49%	-10%
Cc1cccc(N2CCN(C(=O)c3ccc(CNc4c(N5CCC(C)CC5)c(=O)c4=O)cc3)CC2)c1C	-7%	30%[59 µM]	1	-23%	-10%	?
C=C(C)Cn1c(-c2cccs2)n[nH]c1=S	-15%	14µM*	4	5.6µM*	-11%	-18%
CCOc1cc2[nH]c(=O)n(CCCC(=O)N3CCN(c4cccc(Cl)c4)CC3)c(=O)c2cc1OCC	·	-4%[59 µM]	·	?	-8%	-22%
C=CCN1C(=O)/C(=C/c2ccc(N3CCOCC3)o2)C(=O)NC1=S	78%	?	-8	-12%	7%	?
CCN[C@]1(c2cccs2)CCCCC1=O	·	18%[21.5 µM]	·	·	·	·
